# Source: PubChem BioAssay (National Center for Advancing Translational Sciences (NCATS))
# Rows were chosen to be rich in hits. Some 15% of all compounds tested hit in one or more screens of this group.
# Sm TGR block = blocks Schistosoma mansoni thioredoxin glutathione reductase. AID 485364. Q962Y6. Potency, µM (doses to about 114 µM), inactives show top-dose activity change, negative = inhibition, usual class: inhibitors. purified TGR, DTNB reduction, TNB absorbance 405 nm. actives 3% (n = 360,000); also: potency is read from the fitted curve at half-maximal effect; % is scaled to controls: 0 for no effect and ±100 for the full control effect; nearly all actives have a fitted effect of over 60% in size
#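 TGR 20 nM + NADPH 100 uM (dispensed conc.), cpd preinc 15 min RT; start with NADPH (500 uM addition) then DTNB (15 mM addition). Kinetic TNB absorbance, 405 nm filter. Four-parameter Hill fit across titration.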
# HCMV inh = human cytomegalovirus inhibition | AID 1259415 | activity change, negative = inhibition, % at 57.5 µM | HFF cells, HCMV-luciferase reporter, 72 h; hits give low values | actives 4.5% (n = 410,000); in the data active = activity change below about -60%; inconclusive = no clear call, values can overlap the other calls; inactive = above about -39%; also: % is scaled to controls: 0 for no effect and ±100 for the full control effect
#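 Human foreskin fibroblasts infected with luciferase-reporter HCMV at MOI 1 PFU/cell, compounds at two doses. Luciferase measured 72 h post infection; normalized to buffer-only basal and Salinomycin (10uM) controls.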
# SARS PLpro yeast = SARS-CoV PLP inhibition in yeast. S. cerevisiae expressing SARS-CoV PLpro, growth rescue. Potency, µM (doses to about 32.9 µM), without a hit: top-dose activity, positive = growth rescue, hits mostly activators. actives 0.19% (n = 330,000); calls by dose curve; also: potency is read from the fitted curve at half-maximal effect; 0% is about no effect; nearly all actives have a fitted effect of over 55% in size
# HCV inhibitor = blocks hepatitis C virus; Huh7.5.1 HCVcc-Cre infection, luciferase reporter, 44 h; Potency, µM (series often up to 41.8 µM), inactives show top-dose activity change, negative = inhibition, actives largely listed as inhibitors; actives 3.4% (n = 340,000); also: potency is read from the fitted curve at half-maximal effect; % is scaled to controls: 0 for no effect and ±100 for the full control effect
#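 Whole-lifecycle infectious HCVcc-Cre system; cells 1,000/well, compound then virus (~0.5 moi) added 4 h after plating, 44 h culture. Luciferase read 15 sec following 15 min substrate incubation, room temp.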
# Pf growth 96h = P. falciparum growth inhibition at 96 hour, primary screen for plastid delayed-death inhibitors. Potency, µM (doses to about 28.7 µM), inactives show at the highest dose activity change, negative = inhibition, hits mostly inhibitors. AID 504834. actives 6.9% (n = 320,000). P. falciparum luciferase reporter growth, 96 h; also: potency is read from the fitted curve at half-maximal effect; % is scaled to controls: 0 for no effect and ±100 for the full control effect
#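 Plates of compound plus infected erythrocytes (2% hematocrit, 0.05% parasitemia final) incubate 96 hours, 37 C, 5% CO2. Detection reagent added; reduced luminescence from the parasites' luciferase reporter flags inhibition.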
# Pf growth 48h = P. falciparum growth inhibition at 48 hours (one generation); P. falciparum luciferase growth in erythrocytes, 48 h; Potency, µM (doses to about 28.7 µM), without a hit: at the top dose activity change, negative = inhibition, most hits filed as inhibitors; actives 5.9% (n = 310,000); AID 504832; also: potency is read from the fitted curve at half-maximal effect; % is scaled to controls: 0 for no effect and ±100 for the full control effect
#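 Growth was read as firefly luciferase luminescence after a 48 h, 37 C, 5% CO2 exposure of compounds to reporter-bearing P. falciparum cultures (0.1% parasitemia, 2% hematocrit final) in Albumax-supplemented RPMI 1640.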
# * = called active by the depositor; i = inactive; ? = inconclusive; · = not tested or not shown; ! = a repeat was not active; [ ] = remark or other dose. Unless noted, calls follow the shape of the dose curve; as a rule, active = well fitted curve in the direction sought with a large enough effect; inconclusive = small, poorly fitted or top-dose-only effect, or another doubt; inactive = no such curve, though single readings can be large; an effect the other way counts as inactive or inconclusive.
SMILES,Sm TGR block,HCMV inh,SARS PLpro yeast,HCV inhibitor,Pf growth 96h,Pf growth 48h
CC(C)C(=O)N1CCN(c2ccccc2NC(=O)c2ccco2)CC1,-15.6%,-26.2,-0.1%,7.4%,29.9%,4.65µM*
O=C1C=C(NCc2ccccc2)C2(CCCCC2)O1,-11.1%,-25.3,2.2%,-18.0%,-3.9%[5.75 µM],-10.7%
Cc1cccc(-c2nc(CS(=O)CC(=O)NCc3ccco3)c(C)o2)c1 (stereo not given),?,-23.6,0.4%,7.8%,?,5.1%
Cc1cccc2sc(N(CCCN(C)C)C(=O)c3ccc(S(=O)(=O)N4CCc5ccccc5C4)cc3)nc12,-7.6%,-99.6*,-4.1%,-9.5%,?,9.28µM*
COc1cccc(CN(C)C(=O)C(Cc2ccccc2)NC(=O)c2ccccc2)c1OC (stereo not given),1.5%,-27.0,0.4%,?,?,?
Cc1onc(-c2c(F)cccc2Cl)c1C(=O)Nc1nnc(C(F)(F)F)s1,2.1%,-98.0*,-11.3%,?,10.4µM*,33.1%
C=CCNC(=S)NC(=O)c1ccc(C)c(Br)c1,31.6µM*,-18.9,-2.7%,-27.3%,28.6%,-13.8%[5.75 µM]
O=C(CNC(=S)NC(=O)C1CCCCC1)c1ccccc1,-1.4%,-78.8*,-2.4%,4.0%,49.2%,187.7%
CCCCC1(c2ccc(F)cc2)NC(=O)N(CC(=O)N2CCN(C(=O)c3ccco3)CC2)C1=O (stereo not given),-3.4%,-0.7,-2.6%,18.6%,6.57µM*,-13.5%
COc1ccc(S(=O)(=O)N2CCC(O)(c3ccc(Cl)cc3)CC2)cc1OC,8.4%,-72.8*,-1.1%,6.0%,-10.5%,1.4%
Cc1cc(=O)n(C(C)C(=O)NCc2ccccc2Cl)c2c1c(C)nn2-c1ccccc1 (stereo not given),-1.5%,15.2,·,·,·,·
Cc1ccccc1OCC(=O)Nc1ccccc1OCc1cc(=O)n2ccccc2n1,6.8%,39.7,·,·,·,·
Cc1cc(C)nc(SCCS(=O)(=O)Cc2ccc(Cl)cc2)n1,-0.9%,-25.2,10.8%,-25.1%,10.4µM*,3.5%
Cc1ccc(C)n1-c1ccc(N(C)C)cc1,31.6µM*,?,-3.4%,-27.4%,?,14.3%
CCOc1cc(-n2cnnn2)c(OCC)cc1NC(=O)c1cnccn1,-6.1%,3.9,-3.5%,-5.5%,5.22µM*,-3.0%
O=C(Nc1ccccc1)c1cc([N+](=O)[O-])ccc1NC1CCCCC1,8.9%,62.9,-6.3%,?,?,8.28µM*
COc1ccc2cc(/C=C3\SC(=S)NC3=O)c(N3CCOCC3)nc2c1,-2.4%,-88.2*,-2.9%,?,?,?
O=C(Nc1cccc(NC(=O)c2ncn[nH]2)c1)c1cccc(Cl)c1,3.1%,-16.9,-2.2%,-29.6%,?,0.9%
COc1ccc(C(=O)/C=C/c2ccccc2)c(OC)c1,6.9%,-68.1*,-4.7%,-1.4%,?,-62.5%
O=C(Nc1ccc(Cl)cc1)c1ccc(Br)cc1F,10.0%,44.6,-0.5%,-24.9%,137.8%,125.5%
Cc1ccc(-c2ccc(CN3C(CC(C)C)C(=O)N(Cc4cn(CC5CCCCC5)nn4)CCS3(=O)=O)cc2)cc1 (stereo not given),·,-16.0,·,·,·,·
Oc1ccc2ccccc2c1CN1CCCCC1,·,-18.2,·,-9.6%,·,·
Cc1cccc(C2c3[nH]c4ccccc4c3CCN2Cc2cnn(-c3ccc(F)cc3)c2)n1 (stereo not given),5.8%,15.8,-1.3%,5.7%,22.4%,10.4µM*
Cc1ccn2c(Nc3ccccc3C)c(-c3ccc(N4CCOCC4)cc3)nc2c1,25.7%,-31.0,·,·,·,·
CC(CN1CCOCC1)OC(=O)Cc1ccc(Cl)cc1 (stereo not given),-5.5%,6.6,0.3%,0.1%,?,51.6%
SMILES,Sm TGR block,HCMV inh,SARS PLpro yeast,HCV inhibitor,Pf growth 96h,Pf growth 48h
O=C(N/N=C/c1ccc([N+](=O)[O-])cc1)c1ccc(NS(=O)(=O)c2cccs2)cc1,-2.8%,-2.3,-0.4%,-19.6%,?,?
O=C1CC(N2CC=C(c3ccccc3)CC2)C(=O)N1c1ccc(F)cc1 (stereo not given),8.91µM*,·,-35.0%,18.1%,?,?
COc1ccc(C(=O)N2CCc3[nH]nc(-c4ccccc4)c3C2)cc1,1.4%,-10.5,-3.7%,11.2µM*,-21.6%,-29.9%
COc1cnc(-c2ccccn2)nc1Oc1c(C)cccc1C,3.8%,?,28.7%,?,0.208µM*,11.7µM*
COc1ccc(-c2nc(-c3ccccc3)nc3ccccc23)cc1,·,-8.6,·,·,·,·
CCCCn1c(N)c(N(CC(C)C)C(=O)c2cc(-c3ccc(OC)cc3)nc3ccccc23)c(=O)[nH]c1=O,·,-20.7,·,1.1%,·,·
CN(c1ccc(C(=O)N2CCCCCC2)cc1)S(=O)(=O)c1ccc(Cl)cc1,11.8%,-73.8*,-2.6%,·,26.3%,?
COc1ccc(-c2cnc(SCC(=O)Nc3cc(C)on3)n2Cc2ccco2)cc1,-16.0%,-16.2,-4.0%,-23.2%,·,?
CC(C)CN(c1ccccc1)S(=O)(=O)c1nnc(NC(=O)c2ccco2)s1,35.5µM*!,?,?,9.2%,206.7%,11.7%
O=C(COc1ccc(S(=O)(=O)N2CCOCC2)cc1Cl)NCc1ccc2c(c1)OCO2,·,-22.1,·,·,·,·
CCN(CC)CCNC1=CC(=O)OC12CCCCC2,5.2%,?,8.7%,5.8%,14.7µM*,11.3%
O=C(Nc1cccnc1)c1cc(Br)c(Br)s1,-6.1%,-2.4,-2.7%,9.3%,11.7µM*,?
CC1=CC(=O)C2(C)C(C)=C(C)C12C (stereo not given),·,63.0,·,·,·,·
CO/N=C/C1CCN(c2ncc(C(F)(F)F)cc2Cl)C1=O (stereo not given),65.3%,8.7,-4.8%,-27.2%,25.7%,9.7%
CCn1c(Cc2c(C)[nH]c3ccccc23)nnc1SCC(=O)NCc1ccco1,0.0%,22.9,?,-18.2%,-16.9%,-14.8%
c1cc(-c2sc(-c3ccncc3)c(-c3ccncc3)c2-c2ccncc2)ccn1,-20.1%,-78.9*,0.5%,-27.1%,140.6%,?
O=C(C1CCN(S(=O)(=O)c2cccc3cccnc23)CC1)N1CCN(c2ccc(Cl)cc2)CC1,-9.8%,-79.2*,2.5%,11.2µM*,-25.3%,·
CS(=O)(=O)c1cccc(-c2nnc(NC(=O)c3ccc4ncsc4c3)o2)c1,1.3%,4.6,·,10.7%,-5.8%,-3.0%
O=C(Nc1nnc([C@@H]2C[C@H](O)[C@@H](CO)O2)s1)c1ccc(Oc2ccccc2)cc1,·,3.8,·,·,·,·
O=C1NC(=O)C(CCc2ccncc2)(Cc2cccc(Cl)c2Cl)C(=O)N1c1ccc(Br)cc1 (stereo not given),-1.3%,-25.9,-55.0%,-25.2%,5.22µM*,?
COc1ccc([N+](=O)[O-])cc1NC(=O)C1CCCCC1C(=O)O (stereo not given),-1.3%,?,-4.0%,16.0%,-1.5%,20.8%
O=C(Nc1ccc(C(=O)N2CCN(c3ccccc3F)CC2)cc1)C1=CSCCO1,-2.8%,-60.5*,-2.5%,19.1%,-3.3%,-3.9%
